The list is not random: actives were taken first. Their share in the collection is about 2.4%.
CRFBP-R2 block – CRF-BP/CRF-R2 complex antagonism; HEK293 CRF-R2/CRF-BP, CRF-induced calcium fluorescence; inhibition, % at 11.8 µM; 350,000 tested, 0.59% active; AID 588475;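 active means inhibition of the ligand-induced calcium signal above about 50% at the single tested concentration, limit read from the data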
CRFR2-BP ag – agonists of human CRF-binding protein/CRF-R2 receptor complex; activation, % at 13.2 µM; 350,000 tested, 0.46% active; HEK293 CRF-R2/CRF-BP, calcium dye fluorescence (FLIPR); percent of saturating CRF peptide response; AID 588473;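 active means activation of at least 50%, plus an integration ratio under a set limit after plate pattern correction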;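 further: plate controls were neutral control wells without compound for no effect and CRF at EC100 for full effect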
TMEM16A act – activates or potentiates the mouse TMEM16A chloride channel; AID 623877; 340,000 tested, 0.3% active; Q8BHY3; HEK293 TMEM16A/YFP-H148Q/I152L, iodide quench fluorescence; active compounds read low; B-score at 10 µM;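 active means fluorescence-ratio B-score plate-corrected deviation score at least 3 library SD below zero, with starting fluorescence score within 5 deviations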;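 further: channel opened by trigger with iodide after compound preincubation; score built on the fluorescence ratio of max minus min over baseline; more negative score means more quench and so TMEM16A activation or potentiation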
ANO1 block – inhibitors of mouse TMEM16A calcium-activated chloride channel; Q8BHY3; HEK293 TMEM16A/YFP iodide influx fluorescence, ionomycin; normalized B-score (activity score, 25-100; higher = stronger inhibition) at 10 µM; 310,000 tested, 1.2% active; AID 588511;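 active means ratio plate-corrected score three or more library SD toward inhibition, starting fluorescence score within five deviations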;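 further: score derived from kinetic fluorescence span divided by baseline fluorescence per well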
cardiac RTF act – cardiac RTF calcium sensitization. P19429+P45379. IANBD-labeled TnC RTF fluorescence at EC20 calcium; 0% EC20 calcium, 100% full calcium. activation, % at 7.2 µM. 340,000 tested, 0.24% active. AID 493008;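 active means activation above the mean over all tested compounds plus 3 SD, cut at about 30% in these data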;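 further: rise in fluorescence read as greater calcium sensitivity of cardiac thin filaments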
RTF Ca sens inh – cardiac RTF calcium desensitization; IANBD-labeled cardiac RTF, Ca2+ fluorescence; inhibition, % at 7.15 µM; 340,000 tested, 0.12% active; AID 493244;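 active means inhibition above the mean inhibition of all tested compounds plus 3 SD, cut at about 17% in these data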;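 further: assay run at fixed EC70 calcium of 1.6 mM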
Starred values were filed as active, the others as inactive; i = inactive; / = no result given; ! = repeats disagree.

SMILES	CRFBP-R2 block	CRFR2-BP ag	TMEM16A act	ANO1 block	cardiac RTF act	RTF Ca sens inh
CCOC(=O)C1=C(C)NC(=O)C(C(N)=O)C1c1ccccc1 (stereo not drawn)	-5	1	i	i	7	-4
COc1ccc(CNC(=O)Nc2cccs2)cc1OC	62*	0	i	i	-3	-13
CC1CCCCC1NC(=O)c1cc(Cl)nc2ccccc12 (stereo not drawn)	7	0	/	/	/	/
O=c1c2cc(C(F)(F)F)ccc2sn1-c1ccccc1	45	61*	/	/	/	/
O=C(Nc1ccccc1)c1ccccc1NS(=O)(=O)c1ccc(Cl)s1	68*	29	i	100*	-2	4
COc1ccc(CCNC(=O)c2nnn(CC(=O)Nc3cccc(F)c3)c2N)cc1OC	-7	2	i	i	0	2
Cc1[nH]c2ccccc2c1SCc1nnc(SCc2ccccc2)n1C	115*	-3	i	i	1	-6
O=C(NCC(c1cccs1)N1CCOCC1)c1ccccc1NS(=O)(=O)c1ccc(Cl)c([N+](=O)[O-])c1 (stereo not drawn)	42	20	i	25*	1	-6
Cc1ccc(C)c(NC(=S)NCCCN2CCOCC2)c1	126*	6	i	i	0	-1
Clc1ccccc1CSc1cnnc2ccccc12	-5	-2	i	/	9	0
CCCOc1ccc(C(=O)NNC(=O)c2cccc(S(=O)(=O)N3CCN(C(C)=O)CC3)c2)cc1OC	23	-1	i	i	-5	-3
CCOC(=O)C1=C(C)NC(C)=C(C(=O)OC)C1c1ccco1 (stereo not drawn)	18	0	i	i	4	1
CCOc1ccccc1C(=O)N[C@H](C(=O)OCC(=O)Nc1nnc(-c2ccccc2)o1)C(C)C	17	-2	i	/	6	-4
O=C(c1ccc(Cl)c(S(=O)(=O)Nc2ccccc2C(=O)N2CCc3ccccc3C2)c1)N1CCc2ccccc2C1	54*	0	i	i	4	9
CC(C)(C)S(=O)(=O)/C(C#N)=N/Nc1ccc(Cl)cc1	65*	47	i	i	2	-5
CC1=CC(=C(C#N)c2nc3ccccc3s2)C=C(C)N1CC1CCCO1 (stereo not drawn)	-26	64*	i	i	7	3
Cc1ccccc1N1C(=O)c2cccc3c(N(C)CCO)ccc(c23)C1=O	-152	159*	i	i	179*	-153
CC(=O)C1=C(O)C(=O)N(c2nccs2)C1c1ccccc1 (stereo not drawn)	94*	-3	i	i	-2	-5
COc1ccc(NC(=O)COC(=O)CO/N=C(\C)c2ccc3c(c2)OCO3)cc1S(N)(=O)=O	9	-1	i	/	2	-3
CC(OC(=O)c1ccc2c(c1)S(=O)(=O)c1ccccc1C2=O)C(N)=O (stereo not drawn)	-4	-1	i	i	-6	-3
Cc1ccccc1NC1=NC(=S)N(c2ccccc2)C12CCCCC2	61*	2	i	i	6	-1
CC(=O)c1ccc(NC(=O)C(C)OC(=O)c2ccc(Br)o2)cc1 (stereo not drawn)	54*	3	i	/	1	-5
Cc1c(C(c2ccc(N(C)C)cc2)c2c(C)n(C)n(-c3ccccc3)c2=O)c(=O)n(-c2ccccc2)n1C	54*	-7	i	i	-2	8
Cc1cc(C)n2nc(SCC(=O)Nc3ccc(F)cc3[N+](=O)[O-])nc2n1	12	0	i	/	1	-2
O=C(CCl)N1c2ccccc2Oc2ccc3ccccc3c21	-88	41	i	/	226*	-295
SMILES	CRFBP-R2 block	CRFR2-BP ag	TMEM16A act	ANO1 block	cardiac RTF act	RTF Ca sens inh
Cc1ccc(C)c(Cn2c3ccccc3c3cnn(CC(=O)NCc4ccccn4)c(=O)c32)c1	5	0	-7.2*	i	1	-3
O=C(CSc1nc(-c2ccccc2)cs1)NCCCN1CCCC1=O	-3	-1	i	/	-3	-4
C[C@@H]1CNC(=O)c2c(C(=O)NCC(=O)OC(C)(C)C)ncn21	16	-1	/	/	/	/
CCOC(=O)C(CSCC(=O)c1ccc(Br)cc1)NC(=O)OC(C)(C)C (stereo not drawn)	/	/	/	100*	/	/
COc1ccc(/C=C2\OC(=S)N(C)C2=O)cc1	1	-2	i	i	-2	-4
CCCN1C(=O)/C(=C/c2c(NCCCOCC)nc3c(C)cccn3c2=O)SC1=S	-173	113*	i	/	4	-7
COc1c(Cl)cc(Cl)cc1CNc1ccc(S(N)(=O)=O)cc1	58*	0	i	i	-4	-3
COC(=O)c1cccc(CSc2nc3ccccc3[nH]2)c1	10	0	i	25*	-4	-12
COc1ccccc1Nc1nc(-c2sc(N)nc2C)cs1	-2	1	i	i	-5	1
Cc1c(C(=O)N2CC(C(=O)N3CCCCC3)Oc3ccccc32)oc2ccccc12 (stereo not drawn)	75*	-1	i	/	-2	-13
Cc1c(C(=O)Nc2cccc([N+](=O)[O-])c2)sc2ncn(CC(=O)N3CCOCC3)c(=O)c12	87*	2	i	i	3	-3
O=S(=O)(Cc1ccccc1)c1cnc2ccccc2n1	-7	-1	i	i	-1	-7
COc1cc2[nH]c(=O)n(CCC(=O)N3CCN(c4cc(Cl)ccc4C)CC3)c(=O)c2cc1OC	0	-2	i	100*	-5	-5
O=c1cc(C(F)(F)F)nc(SC/C=C/c2ccccc2)[nH]1	12	-1	i	100*	8	0
O=C(Oc1cccc(C(=S)N2CCOCC2)c1)c1cc([N+](=O)[O-])cc([N+](=O)[O-])c1	10	-1	i	i	-5	0
O=C(CCCc1ccccc1)Nc1ccnn1C1CCN(Cc2ccccc2)CC1	-4	0	i	i	4	-8
CC(C)(C)c1ccc(OCCC(=O)Nc2ccc(N3CCOCC3)cc2N2CCOCC2)cc1	-13	1	i	i	-7	-10
CSCCC(NC(=O)c1ccccc1)C(=O)N/N=C(\C)c1ccccc1 (stereo not drawn)	-90	112*	i	i	-7	0
CCC1CCCCN1C(=O)COC(=O)COc1ccc(Br)cc1 (stereo not drawn)	33	93*	i	/	1	0
Cc1ccc(OCCSCc2nc3ccccc3[nH]2)cc1	5	-2	i	i	1	-4
COc1ccc(NC(=O)CSc2nc3c(sc4ccccc43)c(=O)n2CCCN2CCCC2)cc1	-15	0	i	i	-1	-5
CC(C)N(C(=O)COC(=O)c1cncc(Br)c1)C(C)C	104*	2	i	i	2	-1
O=C1OC(CC(=O)N(Cc2nnc(-c3ccc(Cl)cc3)o2)C2CC2)c2ccccc21 (stereo not drawn)	1	-1	i	/	4	-8
Cc1ccnc(NC(=O)CSc2nnc3c(n2)[nH]c2ccccc23)c1	/	/	/	i	/	/

Screening results: PubChem BioAssay, several laboratories
